# Active and inactive are the calls of the source. Calls follow the shape of the full dose curve.
# Assay: qHTS drug screen for cell cycle checkpoint inhibitors in PARPi-resistant BRCA-mutant ovarian cancer cell lines. (AID 1963452)
# Conditions: PEO1/OlaR viability, CellTiter-Glo luminescence, 96 h; stronger effect = lower value
# Method in brief: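 PEO1, PEO4 and PEO1/OlaR ovarian cancer cells, 600 per well, exposed 96 h at 37C to a dilution series. Viability read by CellTiter-Glo luminescence, normalized to DMSO and empty wells; activity summarized as Z-AUC.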
row,Compound,Z-AUC
1,CCN1C[C@]2(OC(=O)c3ccccc3NC(C)=O)CC[C@H](OC)[C@@]34[C@H]5CC6[C@@H](OC)C[C@](O)(C(C[C@@H]23)[C@@H]14)[C@@]5(O)[C@@H]6OC,0.577 (inactive)
2,CCCC[N+]1(C)[C@H]2CC(OC(=O)[C@H](CO)c3ccccc3)C[C@H]1[C@H]1O[C@H]12 (stereo partly drawn),1.48 (inactive)
3,N=c1c2c(-c3ccccc3)c(-c3ccccc3)n(Cc3ccccc3)c2ncn1C1CCC(O)CC1 (stereo not drawn),0.292 (inactive)
4,C[C@]12CC[C@@H]3[C@@H](CCC4=CC(=O)CC[C@@H]43)[C@@H]1CC[C@@H]2OC(=O)CCc1ccccc1,-0.102 (inactive)
5,c1ccc2c(CN3CCNCC3)cccc2c1,-0.771 (inactive)
6,CCOP(=O)(OCC)C(C)NC(=O)N(CCCl)N=O (stereo not drawn),1.21 (inactive)
7,O=c1[nH]c2ccc(Cl)cc2c(N[C@@H]2CN3CCC2CC3)c1-c1nc2ccccc2[nH]1,-1.21 (inactive)
8,CC[C@@H](C(N)=O)N1CCCC1=O,-0.418 (inactive)
9,Clc1ccccc1C(c1ccccc1)(c1ccccc1)n1cccn1,0.364 (inactive)
10,NC1=NC(=O)N2CC12 (stereo not drawn),-1.19 (inactive)

# Same assay, conditions: PEO1/OlaR viability, CellTiter-Glo luminescence, 96 h; measured here: PEO1 parental Z-AUC; stronger effect = lower value
row,Compound,Z-AUC
1,CC[C@@]1(O)C(=O)OCc2c1cc1n(c2=O)Cc2cc3ccccc3nc2-1,-2.44
2,CN(C)[C@@H]1C(=O)C(C(N)=O)=C(O)[C@@]2(O)C(=O)C3=C(O)c4c(O)cccc4[C@@](C)(O)[C@H]3[C@H](O)[C@@H]12,-0.31
3,CSCC[C@@H](NC(=O)[C@@H](Cc1ccccc1)NC(=O)CNC(=O)CNC(=O)[C@@H](N)Cc1ccc(O)cc1)C(=O)O,1.17
4,COC(=O)[C@@H](N)CCCN=C(N)N[N+](=O)[O-],-0.429
5,O=S(=O)(F)Cc1ccccc1,-0.355
6,CCc1c(C(=O)C(N)=O)c2c(OCC(=O)O)cccc2n1Cc1ccccc1,0.125
7,O=C(Oc1ccc([N+](=O)[O-])cc1)N1CCC(C(O)(c2ccc3c(c2)OCO3)c2ccc3c(c2)OCO3)CC1,0.266
8,Cc1ccccc1-n1c(Cn2cnc3c(N)ncnc32)nc2cccc(C)c2c1=O,0.542
9,COc1cc([C@@H]2c3cc4c(cc3[C@@H](O)C3COC(=O)C32)OCO4)cc(OC)c1O (stereo partly drawn),-0.507
10,CN(C)NC(=O)CCC(=O)O,0.492
11,C#CC1(O)CCC2C3CCC4=CC(=O)CCC4(C)C3CCC21C (stereo not drawn),0.372
12,Cc1ccccc1-n1c(Cn2ncc3c(N)ncnc32)nc2cccc(C)c2c1=O,-0.62
13,O=C(Nc1ccncc1)C(=O)c1cn(Cc2ccc(Cl)cc2)c2ccccc12,-1.11
14,CC1=C(O)C(=O)C=C2C1=CC=C1[C@@]2(C)CC[C@@]2(C)[C@@H]3C[C@](C)(C(=O)O)CC[C@]3(C)CC[C@]12C,-1.33
15,CCN1C[C@]2(OC(=O)c3ccccc3NC(C)=O)CC[C@H](OC)[C@@]34[C@H]5CC6[C@@H](OC)C[C@](O)(C(C[C@@H]23)[C@@H]14)[C@@]5(O)[C@@H]6OC,1.09
16,CCCC[N+]1(C)[C@H]2CC(OC(=O)[C@H](CO)c3ccccc3)C[C@H]1[C@H]1O[C@H]12 (stereo partly drawn),1.34
17,N=c1c2c(-c3ccccc3)c(-c3ccccc3)n(Cc3ccccc3)c2ncn1C1CCC(O)CC1 (stereo not drawn),-0.41
18,C[C@]12CC[C@@H]3[C@@H](CCC4=CC(=O)CC[C@@H]43)[C@@H]1CC[C@@H]2OC(=O)CCc1ccccc1,-0.728
19,c1ccc2c(CN3CCNCC3)cccc2c1,-0.119
20,CCOP(=O)(OCC)C(C)NC(=O)N(CCCl)N=O (stereo not drawn),0.417
21,O=c1[nH]c2ccc(Cl)cc2c(N[C@@H]2CN3CCC2CC3)c1-c1nc2ccccc2[nH]1,-1.35
22,CC[C@@H](C(N)=O)N1CCCC1=O,-0.901
23,Clc1ccccc1C(c1ccccc1)(c1ccccc1)n1cccn1,0.863
24,NC1=NC(=O)N2CC12 (stereo not drawn),-0.747

# Same assay, conditions: PEO1/OlaR viability, CellTiter-Glo luminescence, 96 h; measured here: PEO4 Z-AUC; stronger effect = lower value
row,Compound,Z-AUC
1,CC[C@@]1(O)C(=O)OCc2c1cc1n(c2=O)Cc2cc3ccccc3nc2-1,-1.71
2,CN(C)[C@@H]1C(=O)C(C(N)=O)=C(O)[C@@]2(O)C(=O)C3=C(O)c4c(O)cccc4[C@@](C)(O)[C@H]3[C@H](O)[C@@H]12,0.0838
3,CSCC[C@@H](NC(=O)[C@@H](Cc1ccccc1)NC(=O)CNC(=O)CNC(=O)[C@@H](N)Cc1ccc(O)cc1)C(=O)O,1.05
4,COC(=O)[C@@H](N)CCCN=C(N)N[N+](=O)[O-],-0.589
5,O=S(=O)(F)Cc1ccccc1,0.278
6,CCc1c(C(=O)C(N)=O)c2c(OCC(=O)O)cccc2n1Cc1ccccc1,0.188
7,O=C(Oc1ccc([N+](=O)[O-])cc1)N1CCC(C(O)(c2ccc3c(c2)OCO3)c2ccc3c(c2)OCO3)CC1,0.407
8,Cc1ccccc1-n1c(Cn2cnc3c(N)ncnc32)nc2cccc(C)c2c1=O,0.532
9,COc1cc([C@@H]2c3cc4c(cc3[C@@H](O)C3COC(=O)C32)OCO4)cc(OC)c1O (stereo partly drawn),-1.03
10,CN(C)NC(=O)CCC(=O)O,0.93
11,C#CC1(O)CCC2C3CCC4=CC(=O)CCC4(C)C3CCC21C (stereo not drawn),0.608
12,Cc1ccccc1-n1c(Cn2ncc3c(N)ncnc32)nc2cccc(C)c2c1=O,-0.742
13,O=C(Nc1ccncc1)C(=O)c1cn(Cc2ccc(Cl)cc2)c2ccccc12,-0.872
14,CC1=C(O)C(=O)C=C2C1=CC=C1[C@@]2(C)CC[C@@]2(C)[C@@H]3C[C@](C)(C(=O)O)CC[C@]3(C)CC[C@]12C,-0.972
15,CCN1C[C@]2(OC(=O)c3ccccc3NC(C)=O)CC[C@H](OC)[C@@]34[C@H]5CC6[C@@H](OC)C[C@](O)(C(C[C@@H]23)[C@@H]14)[C@@]5(O)[C@@H]6OC,1.24
16,CCCC[N+]1(C)[C@H]2CC(OC(=O)[C@H](CO)c3ccccc3)C[C@H]1[C@H]1O[C@H]12 (stereo partly drawn),1.36
17,N=c1c2c(-c3ccccc3)c(-c3ccccc3)n(Cc3ccccc3)c2ncn1C1CCC(O)CC1 (stereo not drawn),-0.216
18,C[C@]12CC[C@@H]3[C@@H](CCC4=CC(=O)CC[C@@H]43)[C@@H]1CC[C@@H]2OC(=O)CCc1ccccc1,-0.686
19,c1ccc2c(CN3CCNCC3)cccc2c1,-0.706
20,CCOP(=O)(OCC)C(C)NC(=O)N(CCCl)N=O (stereo not drawn),0.472
21,O=c1[nH]c2ccc(Cl)cc2c(N[C@@H]2CN3CCC2CC3)c1-c1nc2ccccc2[nH]1,-1.24
22,CC[C@@H](C(N)=O)N1CCCC1=O,-0.237
23,Clc1ccccc1C(c1ccccc1)(c1ccccc1)n1cccn1,1.14
24,NC1=NC(=O)N2CC12 (stereo not drawn),-0.506

# Reference: PubChem BioAssay (NCATS)
